From PubChem
DAX1 inh-1 – blocks DAX1 repression of SF-1 activated StAR promoter | HEK293T StAR-luciferase reporter, SF-1/DAX-1 repression relief | inhibition, % at 6.8 µM | hit rate 1.1% among 370,000 | AID 652010;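 active = inhibition above the mean over all tested compounds plus 3 SD, cut at about 3.6% in these data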;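 note: 0% = DAX-1 cells with DMSO and 100% = cells lacking DAX-1 with DMSO; higher inhibition means more luminescence from relief of DAX-1 repression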
hgDAF12 agonist – hgDAF-12 agonism, primary luciferase screen | HEK293 GAL4-hgDAF12 UAS-luciferase reporter, agonist luminescence; normalized to butyrate control | activation, % at 6.8 µM | hit rate 1.8% among 370,000;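 active = activation above a cutoff set at the mean of all screened compounds plus 3 SD, cut at about 10% in these data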;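 note: 0% = DMSO wells and 100% = sodium butyrate wells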
ssDAF12 agonist – activates DAF-12 receptor from parasite S. stercoralis; HEK293 ssDAF-12/GRIP1 lit1-tk-luc reporter, luminescence; % of 3 µM dafachronic acid response; activation, % at 6.8 µM; hit rate 1% among 370,000; AID 652126;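 active = activation above the mean over all tested compounds plus 3 SD, cut at about 0.9% in these data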;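 note: 0% = DMSO-only wells and 100% = 3 µM delta7-dafachronic acid wells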
DAX1 inh-2 – inhibitors of human orphan nuclear receptor DAX1 (NR0B1). hit rate 0.99% among 340,000. AID 504766. HEK293 Gal4-DAX1 luciferase reporter, luminescence. inhibition, % at 6.75 µM;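 active = inhibition above the mean over all tested compounds plus 3 SD, cut at about 4.2% in these data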;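 note: 0% = DAX1-transfected cells with DMSO and 100% = empty-vector control cells with DMSO; inhibition shows as a rise in luminescence from relieved DAX1 repression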
AHR activator – activators of human aryl hydrocarbon receptor. hit rate 2.5% among 320,000. AHR-responsive luciferase reporter cells, luminescence. activation, % at 5 µM; in the data active = activation above about 47%;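 note: 0% = vehicle wells and 100% = reference agonist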
hcDAF-12 act – activates DAF-12 receptor from parasite H. contortus; HEK293 hcDAF-12 lit1-tk-luc reporter, luminescence; 0% DMSO, 100% Δ7-dafachronic acid; activation, % at 6.8 µM; hit rate 1.4% among 370,000; AID 652067;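 active = activation above the mean of all tested compounds plus 3 SD, cut at about 5.5% in these data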;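 note: 100% = response to 3 µM Δ7-dafachronic acid high control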
LXRb hcDAF ctr – activates human LXR-beta, counter-screen for hcDAF-12 agonists; 3,400 tested, under 10 active; HEK293 Gal4-LXR tk-luc reporter, luminescence, 24 h; normalized: DMSO 0%, positive control 100%; shares compounds with hcDAF-12 act; AID 743027; activation, % at 6.8 µM;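 active = mean percent activation of the reporter above a cutoff set as the average over tested compounds plus their standard deviation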
Target sequence (P55055 whole entry, looked up, the tested form may be a part): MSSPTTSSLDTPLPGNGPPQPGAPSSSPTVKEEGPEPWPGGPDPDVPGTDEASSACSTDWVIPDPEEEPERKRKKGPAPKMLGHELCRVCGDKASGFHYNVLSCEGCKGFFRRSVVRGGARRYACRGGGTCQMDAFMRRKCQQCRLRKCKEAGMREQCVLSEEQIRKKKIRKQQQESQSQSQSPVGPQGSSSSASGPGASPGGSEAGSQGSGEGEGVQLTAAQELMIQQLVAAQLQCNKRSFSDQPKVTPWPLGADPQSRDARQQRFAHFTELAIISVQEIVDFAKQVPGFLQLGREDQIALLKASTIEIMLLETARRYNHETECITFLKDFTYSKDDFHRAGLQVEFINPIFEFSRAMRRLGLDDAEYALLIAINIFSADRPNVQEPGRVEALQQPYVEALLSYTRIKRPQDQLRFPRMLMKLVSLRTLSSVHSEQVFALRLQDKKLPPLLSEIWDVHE
hcDAF12 conf – confirmation of H. contortus DAF-12 agonists | shares compounds with hcDAF-12 act | HEK293 hcDAF-12 lit1-tk-luc reporter, luminescence; % of Δ7-dafachronic acid response | activation, % at 6.8 µM | hit rate 61% among 3,400 | AID 743032;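 active = mean activation across triplicate tests above the threshold derived from the earlier primary screen, cut at about 5.5% in these data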;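 note: 0% = DMSO only wells and 100% = 3 µM Δ7-dafachronic acid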
Numbers without * were called inactive; . = no result shown. A selection: hits, their analogues and other compounds. The true share with any hit is near 5.7%.

SMILES	DAX1 inh-1	hgDAF12 agonist	ssDAF12 agonist	DAX1 inh-2	AHR activator	hcDAF-12 act	LXRb hcDAF ctr	hcDAF12 conf
Oc1ccc(-c2nc3ccccc3s2)cc1	4.2*	24*	1.3*	1	55*	7.6*	2	8.1*
CCOC(=O)c1cc(NC(=O)c2ccc(Cl)cc2)c(=O)n2c1oc1ccc(Cl)cc12	0	4	-1	-1	0	9.3*	0	-2
Cc1sc2ncnc(N/N=C/c3ccccc3O)c2c1C	0	7	0	-4	19	7.2*	0	0
NC(=O)C1(N2CCCCC2)CCN(C(=O)c2cccn3c(=O)c4cc(Cl)ccc4nc23)CC1	0	0	-1	1	26	-1	.	.
COc1ccc(/C=C/C(=O)O)cc1S(=O)(=O)N1CCCC1	0	1	-1	0	0	-1	.	.
Cc1cccc(N=C2NN=C(c3c(C)[nH]c4ccccc34)CS2)c1	-1	2	-1	-1	32	7.9*	0	3
COc1ccccc1NC(=S)NNC(=O)c1nn(C)c(C)c1Cl	0	6	-1	2	-1	2	.	.
CC(=O)Nc1cc(C(=O)N(C)Cc2ccccc2)ccc1S(=O)(=O)c1ccc(C)cc1	0	1	-1	0	2	1	.	.
COCCn1c(SCC(=O)N2CCCCCC2)nc2c([nH]c3ccccc32)c1=O	1	3	0	1	38	7.2*	0	0
COc1ccc(-n2c(SCC(=O)Nc3ccc(NC(C)=O)cc3)nc3c([nH]c4ccccc43)c2=O)cc1OC	-1	0	1.0*	0	41	9.6*	0	6.7*
COc1ccccc1NC(=O)NNC(=O)c1ccc2ccccc2c1	-1	-2	-1	0	.	-1	.	.
O=C(CC(=O)c1c(F)cccc1Cl)c1ccccc1O	0	7	0	2	44	9.1*	0	6.9*
Cc1cc(C(=O)N/N=C2\CCCc3ccccc32)c(C)o1	0	5	0	1	19	0	.	.
CN(C)C(=O)CSc1n[nH]c(=O)n1CCc1ccccc1	0	3	-1	-1	-1	0	.	.
C=CCn1c(SC)nnc1-c1ccc2ncccc2c1	0	0	-1	3	10	1	.	.
CN1C(=O)S/C(=C/c2cccnc2)C1=O	0	2	-1	1	0	-1	.	.
Cc1nn(-c2ccc(F)cc2)c(Cl)c1C(=O)N(C)CC(=O)Nc1cccc(F)c1	-4	-5	-1	-2	1	-3	.	.
Clc1cccc(CN2CCc3c([nH]c4ccccc34)C2)c1Cl	0	1	-1	1	3	7.0*	0	-1
COC(=O)[C@]1(Cc2ccccc2)N[C@H](CN(C)C(=O)Nc2ccc(C(F)(F)F)cc2)[C@@H]2C(=O)N(Cc3ccccc3)C(=O)[C@@H]21	3	1	-1	0	1	2	.	.
Cc1cccc(-c2cc3nc(C)cc(C)n3n2)c1	3	8	1.6*	1	43	8.6*	1	11*
CCn1cc(Br)c(C(=O)NN)n1	3	8	0	2	50*	6.7*	0	2
Nc1cc2nn(-c3ccccc3)nc2cc1Cl	4.4*	22*	3.4*	2	.	14*	1	17*
Oc1ccccc1-c1nc(N2CCN(Cc3ccccc3)CC2)c2ccccc2n1	0	6	0	-1	36	8.5*	0	4
COc1ccc(C(=O)N/N=C(\C)CC(=O)Nc2ccccn2)cc1OC	0	-1	-1	0	7	1	.	.
CCNC(=S)N1CCCC(c2nc3ccc(C)cc3[nH]2)C1 (stereo not drawn)	-1	0	-1	-1	22	0	.	.
CC(=O)NC(c1cccc(F)c1)c1nc(-c2ccccc2C)cs1 (stereo not drawn)	0	-1	-1	.	.	1	.	.
